{
  "source": "PubChem BioAssay (Tox21)",
  "note": "Inconclusive results are not listed. Active and inactive are the calls of the source. Calls come from the whole dose curve; as a rule, active = well fitted activation curve with a large enough effect in the repeat runs; inconclusive = weak or mixed curves; inactive = no such curve, though single readings can be large or run the other way. % is set by controls: 0 for no effect and ±100 for the full control effect.",
  "data": [
    {"experiment": "qHTS assay for small molecules that induce genotoxicity in human embryonic kidney cells expressing luciferase-tagged ATAD5 (AID 651632); note: nearly all actives have a fitted effect of over 15% in size", "conditions": "HEK293T ATAD5-luciferase induction, 16 h; series mostly up to 83.3 µM; activation: at the top concentration", "text": "U.S. Tox21 Program National Center for Advancing Translational Sciences [NCATS] NIH Chemical Genomics Center [NCGC] U.S. Environmental Protection Agency [EPA] National Institutes of Environmental Health Sciences [NIEHS] National Toxicology Program [NTP] U.S. Food and Drug Administration [FDA] Tox21 Assay Overview: As cancer cells divide rapidly and during every cell division they need to duplicate their genome by DNA replication. The failure to do so results in the cancer cell death. Based on this concept, many chemotherapeutic agents were developed but have limitations such as low efficacy and severe side effects etc. A new cell based assay was developed to find the compounds that effectively block DNA replication either by directly damaging DNA or by inhibiting other cellular mechanisms. Enhanced Level of Genome Instability Gene 1 (ELG1; human ATAD5) protein levels increase in response to various types of DNA damage. Using a luciferase reporter-gene tagged with ATAD5, a cell-based assay [developed by Kyungjae Myung, NHGRI, NIH] was used to measure the induction of ATAD5 in human embryonic kidney cells (HEK293T). So, increase in luciferase activity can be used to identify the compounds that cause genetic stress.\nTox21 Assay Protocol Summary: For genotoxicity screening, 2,000 cells in 5 uL/well were dispensed into white, solid-bottom 1536-well plates using a Multidrop Combi (Thermo Scientific) dispenser. Following transfer of 23 nL compound or DMSO vehicle by a pin tool, the plates were incubated 16 hr at 37C and 5% CO2. 5 ul Amplite (AAT Bioquest, Inc.) was then added to each plate and following 30 min incubation at room temperature, luciferase activity was quantified on a ViewLux CCD-based plate reader.", "values": [
      {"smiles": "CCCCN1C=CN(C)C1", "activation": "2.02% [at 39.1 µM] (inactive)"},
      {"smiles": "CC(C)NNC(=O)c1ccncc1", "activation": "-2.67% (inactive)"},
      {"smiles": "O=C(O)c1cc(C(=O)O)cc(C(=O)O)c1", "activation": "-1.19% [at 95.3 µM] (inactive)"},
      {"smiles": "O=C(O)CNC(=O)c1ccccc1", "activation": "0.623% (inactive)"},
      {"smiles": "CCCCCCCCCC[N+](C)(C)[O-]", "activation": "-2.22% (inactive)"},
      {"smiles": "O=Cc1cccc(Br)c1", "activation": "-1.44% [at 95.3 µM] (inactive)"},
      {"smiles": "COc1cc2c(cc1OC)-c1cc3ccc(OC)c(OC)c3c[n+]1CC2", "activation": "-7.18% [at 95.3 µM] (inactive)"},
      {"smiles": "CCCOC(=O)CC", "activation": "-0.889% (inactive)"},
      {"smiles": "O=S(=O)(O)c1cc(O)c(O)c(S(=O)(=O)O)c1", "activation": "1.43% (inactive)"},
      {"smiles": "C=CC(C)(CCC=C(C)C)OC(=O)CC", "note": "(stereo not given)", "activation": "-0.803% (inactive)"},
      {"smiles": "CC1=NS(=O)(=O)c2cc(Cl)ccc2N1", "activation": "-3.07% (inactive)"},
      {"smiles": "N[C@@H](CCC(=O)O)C(=O)O", "Potency": "inactive"},
      {"smiles": "CCCCCCCCCCCCSC", "activation": "0.837% (inactive)"},
      {"smiles": "OCCc1ccccn1", "activation": "0.919% (inactive)"},
      {"smiles": "CC(=O)Oc1cccc(C)c1", "activation": "1.26% (inactive)"},
      {"smiles": "CCOc1ccccc1OCC", "activation": "1.68% (inactive)"},
      {"smiles": "FB(F)F", "activation": "1.94% [at 95.3 µM] (inactive)"},
      {"smiles": "C=COCC1CCC(COC=C)CC1", "note": "(stereo not given)", "activation": "-0.778% (inactive)"},
      {"smiles": "O=S(=O)(O)c1cccc2c(S(=O)(=O)O)cccc12", "activation": "1.07% (inactive)"},
      {"smiles": "Nc1ccn([C@@H]2O[C@H](CO)[C@@H](O)C2(F)F)c(=O)n1", "activation": "4.45% (inactive)"},
      {"smiles": "COc1ccccc1OCC1CNC(=O)O1", "note": "(stereo not given)", "activation": "3.81% (inactive)"},
      {"smiles": "Nc1ccncc1N", "activation": "-0.388% (inactive)"},
      {"smiles": "Cc1cc(C)c(N=Nc2c(O)c(S(=O)(=O)O)cc3cc(S(=O)(=O)O)ccc23)cc1C", "activation": "1.99% [at 8.08 µM] (inactive)"},
      {"smiles": "C[N+]1(C)CCCC(OC(=O)C(O)(c2ccccc2)c2ccccc2)C1", "note": "(stereo not given)", "activation": "-0.483% [at 39.1 µM] (inactive)"},
      {"smiles": "CC(=O)c1ccccc1[N+](=O)[O-]", "activation": "-6.26% (inactive)"},
      {"smiles": "Cc1ccc(C(=O)c2ccccc2)cc1", "activation": "1.16% (inactive)"},
      {"smiles": "CCC(C)(CCCC(C)C)OC(C)=O", "note": "(stereo not given)", "activation": "-1.2% (inactive)"},
      {"smiles": "CC(C)(C)C(=O)c1ccccc1", "activation": "1.48% (inactive)"},
      {"smiles": "CO[Si](C)(OC)c1ccccc1", "activation": "-2.13% (inactive)"},
      {"smiles": "CCCCCCCC1CCCC1=O", "note": "(stereo not given)", "activation": "1.24% (inactive)"},
      {"smiles": "c1ccc(Cc2ccccc2)cc1", "activation": "-1.03% (inactive)"},
      {"smiles": "CC(C)C(=O)OC(=O)C(C)C", "activation": "0.711% (inactive)"},
      {"smiles": "CCCCCCCCCCCCCCC(=O)O", "activation": "8.01% (inactive)"},
      {"smiles": "CC(C)(C)c1ccc(-c2ccc(C(C)(C)C)cc2)cc1", "activation": "2.47% (inactive)"},
      {"smiles": "CN1[C@@H]2CC[C@H]1CC(OC(=O)C(O)c1ccccc1)C2", "note": "(stereo not given in full)", "Potency": "inactive"},
      {"smiles": "CN(C)CCN(C)CCN(C)C", "activation": "3.73% (inactive)"},
      {"smiles": "Clc1cc(Cl)c(Cl)nc1Cl", "activation": "-1.61% (inactive)"},
      {"smiles": "COc1cccc(OC)c1C(=O)N[C@@H]1C(=O)N2[C@@H]1SC(C)(C)[C@@H]2C(=O)O", "activation": "-0.448% (inactive)"},
      {"smiles": "CCCCOC(=O)CCC(C)=O", "activation": "1.35% (inactive)"},
      {"smiles": "CC12CCC(C(=O)C1=O)C2(C)C", "note": "(stereo not given)", "activation": "0.822% [at 95.3 µM] (inactive)"}
    ]}
  ]
}
